Screen size: about 420,000 compounds; about 64,000 (15%) were called active. About 27% were inconclusive and are not listed. A selection follows. Unmarked numbers belong to inactive results. Calls come from the whole dose curve; as a rule, active = well fitted inhibition curve with a large enough effect; inconclusive = small, poorly fitted or top-dose-only effect; inactive = flat fitted curve, though single readings scatter.
% is set by controls: 0 for no effect and ±100 for the full control effect; potency is the fitted concentration of half-maximal effect.

The assay is described as follows: qHTS for Inhibitors of human tyrosyl-DNA phosphodiesterase 1 (TDP1): qHTS in cells in absence of CPT. Note: nearly all actives have a fitted effect of over 55% in size. As to conditions: DT40 Tdp1-/- hTDP1 cells, no CPT, ATP luminescence, 48 h; activity change, negative = growth inhibition: at 46.2 µM (top of the series). In short, it runs like this:
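Compound effects on proliferation are scored in DT40 Tdp1-/-;hTDP1 cells in the absence of CPT. ATP levels (CellTiter-Glo luminescence) are recorded after a ≥48 hr, 37 °C incubation.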
For `COc1cc(CO)ccc1OCC(=O)Nc1cccc2ccccc12`, the “activity change, negative = growth inhibition” value is -4.31%. Same read-out and setting: the same measure for `COc1ccc(/C=C2\NC(=O)[C@@H]3Cc4ccccc4CN3C2=O)cc1`: -8.4% [at 9.04 µM]; for `CCOC(=O)c1[nH]c2ccc(OC)cc2c1NC(=O)N1CCOCC1`: -20.1%.

Regarding `O=C(c1cccc([N+](=O)[O-])c1)N1CCN(C(=O)c2ccco2)CC1`, the “activity change, negative = growth inhibition” value is -8.93%. Regarding `C=CCOC(=O)C1=C(C)OC(N)=C(C#N)C1c1ccc(F)cc1` (stereo unspecified), the Potency was 29.1 µM (active).

For the compound `O=C(Nc1ccc2c(c1)OCCO2)c1cnccn1`, the “activity change, negative = growth inhibition” value is -11.3%. Same read-out and setting: the same measure for `O=C(OCC(=O)N1CCN(C(=O)c2ccco2)CC1)c1c(Cl)cccc1Cl`: -11.4%; for `CCc1c(C)sc(NC(=O)OC)c1C(=O)N1CCOCC1`: -12.6%. Consider `Cc1[nH]c2ccccc2c1/C=C(/C#N)C(=O)NC(C)C`, for which the “activity change, negative = growth inhibition” value was -9.84%. In the case of `CCC(C)N(c1ccc(/C=C/c2ccnc3ccccc23)cc1)C(C)CC` (stereo unspecified), the Potency is 4.47 µM (active). As to `COc1ccc2c(c1)OC(O)(C(F)(F)C(F)F)CC2=O` (stereo unspecified), the Potency is 23.1 µM (active). On to `CS/C(=C\C(=O)c1ccco1)Nc1ccccc1Cl`, for which the “activity change, negative = growth inhibition” value is -29.9%. Same read-out and setting: the same measure for `CCCCCCCCc1c(O)nc(-n2[nH]c(C)c(CCO)c2=O)[nH]c1=O`: -8.48%; for `Cc1cc(NC(=O)COC(=O)/C=C/c2ccc(C)o2)no1`: 18.1%. As for `CCOc1ccc(NC(=O)c2ccc(NC(=O)C3CCCO3)cc2)cc1` (stereo unspecified), the “activity change, negative = growth inhibition” value is -1.68%.

Regarding `COc1ccccc1C(=O)Nc1ccnn1C1CCN(Cc2cnn(C)c2)CC1`, the “activity change, negative = growth inhibition” value was -3.57%. On the same count and under the same terms, the same measure for `Cc1ccc(S(=O)(=O)N(C)C2(C)CCS(=O)(=O)C2)cc1` (stereo unspecified): -11.5%; for `CN(CC(=O)NCc1ccncc1)S(=O)(=O)c1ccc(Br)cc1`: -7.58%. Turning to `CN(C)CCNC(=O)C(C(=O)c1ccccc1)n1ccccc1=O` (stereo unspecified), the “activity change, negative = growth inhibition” value is -6.39%. The same measure, in the same setting: next, `COc1ccc(C(=O)NC2CC2)cc1OC1CCN(Cc2cnn(C)c2)CC1`: 4.43%; `CNC(=O)COc1ccc(S(=O)(=O)Nc2ccccc2)cc1`: -7.11%. Regarding `O=C(O)/C=C/C(=O)NNc1ccc([N+](=O)[O-])cc1`, the Potency is 18.4 µM (active). Take `CSc1ncccc1C(=O)NC1CCCCCC1`: the “activity change, negative = growth inhibition” value was -13.8%. Take `O=C(Nc1c(C(=O)N2CCN(c3ccc(F)cc3)CC2)oc2ccccc12)c1ccco1`: the Potency was 18.4 µM (active).

On to `O=C(c1ccco1)N1CCN(C(=O)c2cc(-c3ccccc3F)no2)CC1`, for which the “activity change, negative = growth inhibition” value was -5.39%. For `Cc1ccc(NC(=S)NCCc2ccc(Cl)cc2)c(C)c1`, the Potency was 18.4 µM (active). As for `NS(=O)(=O)c1ccc(CCNC(=S)Nc2ccc(S(N)(=O)=O)cc2)cc1`, the “activity change, negative = growth inhibition” value is 0.29%. The same measure, in the same setting: next, `CC(Oc1ccc(Cl)cc1)C(=O)Nc1ncccn1` (stereo unspecified): -16.2%. `Nc1c(-c2ccccc2)nnn1Cc1ccccc1`: the “activity change, negative = growth inhibition” value was -3.82%. In the case of `CC(=O)Oc1c2c(c3c(c1CC=C(C)C)O[C@@]14C(=CC5CC1C(C)(C)OC4(C/C=C(\C)C(=O)O)C5=O)C3=O)OC(C)(CCC=C(C)C)C=C2` (stereo partly specified), the Potency was 1.3 µM (active). Turning to `COC(=O)c1ccc2nc(-c3ccc(F)cc3)c(Cc3ccc(C)cc3)n2c1`, the “activity change, negative = growth inhibition” value is -27.5%. Same read-out and setting: next, `CSCCC(NC(=O)C1CCC(C)CC1)C(=O)NCc1ccco1` (stereo unspecified): -3.03%; `COC(=O)Cn1c(O)c(N=NC(=O)OC)c2ccccc21`: -1.25%; `CC1(c2ccc(Cl)cc2Cl)NC(=O)N(CC(=O)Nc2cccnc2Cl)C1=O` (stereo unspecified): -11%. Still for that read-out and setting: next, `COc1ccc(OC)c(Nc2nc3ccccc3n3cnnc23)c1`: -28.7%; `O=C(/C=C/c1c(F)cccc1Cl)Nc1nn[nH]n1`: 1.45%.

For the compound `CN(C)c1ccc(/C=C2\NC(=S)N(Cc3ccccc3)C2=O)cc1`, the Potency was 20.6 µM (active). As for `CSc1ncnc2c1ncn2CCCNCc1cccs1`, the “activity change, negative = growth inhibition” value is -4.56%. Still for that read-out and setting: next, `O=C1CCC/C(=N\NC(=O)NC2CCCCC2)C1`: -5.53%. On the same count and under the same terms, the same measure for `CC1CCCCC1NC(=O)COC(=O)Cc1ccc(Cl)cc1` (stereo unspecified): 13.6%. Consider `O=C(NCCc1ccc(C(F)(F)F)cc1)c1ccc2c(c1)OCO2`, for which the “activity change, negative = growth inhibition” value was 7.51%.

As for `COc1ccc(CC(=O)Nc2c3c(nn2-c2cccc(Cl)c2)CS(=O)C3)cc1` (stereo unspecified), the “activity change, negative = growth inhibition” value was -24.1%. `Cc1cccn2cc(-c3cccc(S(=O)(=O)N4CCCCC4)c3)nc12`: the “activity change, negative = growth inhibition” value is -29.2%. Same read-out and setting: the same measure for `COc1ccccc1N=C(C)C1=C(O)COC1=O`: 11.5%; for `O=C(Nc1ccccc1Br)c1cc(CN2CCCC2)on1`: -15%. In the case of `COc1ccc(OC)c(NC(=O)/C=C/c2ccc(C)o2)c1`, the “activity change, negative = growth inhibition” value was -22.9%. Turning to `Cc1cccnc1C(NC(=O)C1CCN(Cc2ccc(Cl)c(Cl)c2)CC1)c1ccc(Cl)cc1` (stereo unspecified), the Potency is 4.61 µM (active).

With `O=C(CSc1cccc[n+]1[O-])c1ccc(Cl)cc1`, the Potency is 5.17 µM (active). Take `Nc1cccc2c1C(=O)N(Cc1nnc(-c3ccccc3Br)o1)C2=O`: the “activity change, negative = growth inhibition” value is -15.5%. On the same count and under the same terms, the same measure for `O=C(Oc1ccc(F)cc1)N1CCOCC1`: -8.36%. `CSc1ccc(CNC(=O)c2ccc(NC(=O)C3=CSCCO3)cc2)cc1`: the “activity change, negative = growth inhibition” value was 3.26%.

For the origin of these results see PubChem BioAssay AID686978 (National Center for Advancing Translational Sciences (NCATS), 2013).
